Assay outcomes from PubChem BioAssay.
Compounds with a hit are over-represented: about 0.65% of the library has one in this group of screens.
PrP 5UTR inh: inhibition of PrP 5' UTR reporter expression; cell-based PrP 5' UTR mRNA reporter, plate reader; inhibition, % (test concentration not listed); 0.35% of 340,000 active; in the data active means inhibition above about 52%
Vc quorum ag-1: inducers of Vibrio cholerae quorum light production without autoinducers. V. cholerae BH1578 lux reporter, luminescence, 6 h. AID 588436. activation, % at 18.7 µM. 0.16% of 350,000 active; in the data active means activation mostly above about 9.7%, no sharp cut-off
TcdB GH inh: blocks C. difficile toxin B glycohydrolase activity; 0.24% of 350,000 active; TcdB glycohydrolase enzymatic assay, plate reader; AID 652162; inhibition, % at 9.99 µM; in the data active means inhibition above about 10%
UGM FP inh: Mtb UDP-galactopyranose mutase inhibition; P9WIQ1; purified UGM, fluorescence polarization probe displacement; inhibition, % at 10 µM; 0.06% of 320,000 active; AID 504406; in the data active means inhibition above about 10%, passing the limit was not always enough
Y pestis TopoI: inhibitors of Yersinia pestis topoisomerase I; Y. pestis Topo-I cleavage product accumulation, plate reader; activity, % at 10 µM; 0.064% of 360,000 active; AID 504884; in the data active means activity above about 50%, passing the limit was not always enough
Vc quorum ag-2: inducers of V. cholerae quorum light production without autoinducers; shares compounds with Vc quorum ag-1; V. cholerae BH1578 lux reporter, luminescence, 6 h; activation, % at 50 µM; 620 tested, under 10 active; AID 602243; call rule not given here
Hits are given with their value; 0 = inactive; - = not tested or not shown; + = active, no number; ! = a repeat was not active.

SMILES | PrP 5UTR inh | Vc quorum ag-1 | TcdB GH inh | UGM FP inh | Y pestis TopoI | Vc quorum ag-2
CN1c2ccc(-c3ccc(F)cc3)cc2[C@@H]2[C@@H](CCN2C(=O)c2ccc(F)cc2)[C@H]1CO | - | - | 0 | - | - | -
NS(=O)(=O)c1cc(C(=O)OCC(=O)NC2CCCCCCC2)ccc1Cl | 0 | 0 | 0 | - | 0 | 0
CCS(=O)(=O)Nc1ccc(C(=O)OC)cc1 | 0 | 16.7 | - | 0 | 0 | 0
NS(=O)(=O)c1ccc(NCCCn2ccnc2)c([N+](=O)[O-])c1 | 0 | 0 | 0 | 0 | 0 | -
O=C(NCCC(=O)N1CCCCC1)c1ccc(Br)cc1 | 0 | 0 | 0 | 0 | 0 | 0
C[C@H]1CN([C@@H](C)CO)C(=O)c2cc(NC(=O)Nc3ccc4c(c3)OCO4)ccc2O[C@@H]1CN(C)S(=O)(=O)c1cccs1 | - | - | 0 | - | - | -
CC(=O)Nc1ccc2nc(-c3cccnc3)[nH]c2c1 | 0 | 75.4 | - | 0 | 0 | 0
COc1ccc(NC(=O)N(C)C[C@@H]2Oc3ccc(NS(=O)(=O)c4ccccc4)cc3CC(=O)N([C@@H](C)CO)C[C@H]2C)cc1 | - | - | 0 | - | - | -
COc1ccccc1NC(=O)c1nn(-c2ccc(Cl)cc2)ccc1=O | 0 | 25.0 | - | 0 | 0 | 0
CCC(O)(CCN1CCCCC1)c1ccccc1 (stereo not given) | 0 | 0 | - | 0 | 0 | 0
COc1ccc(OC)c(N)c1 | 0 | 0 | - | 0 | 0 | -
O=C(Cn1cc2c(n1)CCCC2)NC1CCCCCC1 | 0 | 0 | 0 | 0 | 0 | -
O=C(Nc1nnc(C(F)(F)F)s1)C1COc2ccccc2O1 (stereo not given) | 0 | 0 | - | 0 | 0 | 0
N#Cc1nc(-c2ccc(OCc3ccc(Cl)cc3)cc2)oc1NCc1cccnc1 | 0 | 16.7 | - | 0 | 0 | 0
Cc1ccc(SCc2nc(-c3cccnc3)no2)cc1 | 0 | 21.2 | - | 0 | 0 | 0
Cc1cccc(NC(=O)c2c(O)c3ccccc3n(C)c2=O)c1 | 0 | 70.3 | 0 | 0 | 0 | 0
C[C@H]1CCCCO[C@H](CN(C)Cc2ccc3c(c2)OCO3)[C@@H](C)CN([C@@H](C)CO)C(=O)c2cc(NC(=O)c3ccncc3)ccc2O1 | - | - | 0 | - | - | -
COc1ccccc1NC(=O)c1nn(-c2ccccc2)ccc1=O | 0 | 0 | - | 0 | 0 | -
CN(C)S(=O)(=O)c1cccc(NC(=O)COC(=O)c2ccc(Br)o2)c1 | 0 | 0 | - | 0 | 0 | 0
Cc1cc(Nc2c(C)n(C)n(-c3ccccc3)c2=O)c2ccccc2n1 | 0 | 0 | 0 | 0 | 0 | -
O=C1CCCN1c1ncc(S(=O)(=O)c2ccc([N+](=O)[O-])cc2)s1 | 0 | 0 | 0 | 0 | 0 | -
CC(C)NC(=O)N(C)C[C@H]1Oc2ncc(C#CC3CC3)cc2C(=O)N([C@@H](C)CO)C[C@H]1C | - | - | 0 | - | - | -
O=C(COC(=O)/C=C/c1ccc(OC(F)F)cc1)NC1CCCCCC1 | 0 | 9.5 | 0 | 0 | 0 | 0
COC/C=C/C1=CC(=O)C[C@H](c2ccc3c(c2)OCO3)C1 | 0 | 0 | 0 | 0 | 0 | -
Cc1cc(C)c(S(C)(=O)=O)c(Oc2ccc(C(C)(C)C)cc2)n1 | 0 | 0 | - | 0 | 0 | 0
SMILES | PrP 5UTR inh | Vc quorum ag-1 | TcdB GH inh | UGM FP inh | Y pestis TopoI | Vc quorum ag-2
CC(C)CCOc1cccc(OCC(=O)N(C)C2CCS(=O)(=O)C2)c1 (stereo not given) | 0 | 0 | - | 0 | 0 | 0
CCN(CC1COc2ccccc2O1)C(=S)Nc1ccccc1 (stereo not given) | - | 0 | - | 0 | 0 | 0
Cc1cccc(OC(C)C(=O)NC2CCS(=O)(=O)C2)c1C (stereo not given) | 0 | 0 | - | 0 | 0 | 0
COC(=O)C(C)N(c1ccc(C)cc1)S(=O)(=O)c1c(C)[nH]c(=O)[nH]c1=O (stereo not given) | 0 | 110.7 | 0 | 0 | 0 | 0
CC(=O)Nc1sc2c(c1C#N)CCC(C)C2 (stereo not given) | 0 | 0 | 0 | 0 | 0 | -
Cc1cccc(OCC(=O)Nc2ccccc2N2CCCC2)c1C | 0 | 0 | 0 | 0 | 0 | -
CCC(C)NS(=O)(=O)c1ccc(S(=O)(=O)Nc2cc3c(cc2C(C)=O)OCO3)cc1 (stereo not given) | 0 | 22.2 | - | 0 | 0 | 0
COc1ccc(CCNC(=O)c2nnn(-c3ccc4c(c3)OCCO4)c2N)cc1OC | 0 | 7.6 | - | 0 | 0 | 0
CC(=O)c1cccc(NC(=O)CSc2nc(=O)n(CCCN3CCOCC3)c3c2CCC3)c1 | 0 | 31.2 | 0 | 0 | 0 | 0
COCc1[nH]nc2c1C1(CCC3(CC1)OCCO3)C(C#N)=C(N)O2 | 0 | 16.7 | - | 0 | 0 | 0
COC(=O)c1ccc(CSc2nnc3c(Cl)cc(Cl)cn23)o1 | 0 | 34.8 | 0 | 0 | 0 | 0
CCn1c(SCC(=O)Nc2ccc3c(c2)OCCO3)nnc1-c1ccccn1 | - | 0 | - | 0 | 0 | 0
CC(C)N1CCc2c(sc(NC(=O)c3ccc4ccccc4c3)c2C(N)=O)C1 | 0 | 137.9 | 0 | 0 | 0 | 0
COc1ccc(-c2nc(=S)[nH][nH]2)cc1OC | 0 | 0 | 0 | 0 | 0 | -
CCCC#Cc1cnc2c(c1)C(=O)N([C@H](C)CO)C[C@@H](C)[C@H](CN(C)C(=O)Nc1c(C)noc1C)O2 | - | - | 0 | - | - | -
CO[C@@H]1CN(C)C(=O)c2ccc(NS(=O)(=O)c3cn(C)cn3)cc2OC[C@@H](C)N(Cc2cccc(C(F)(F)F)c2)C[C@H]1C | - | - | 0 | - | - | -
O=C(NCc1nc(-c2ccccc2)no1)c1cccs1 | 0 | 179.2 | 0 | 0 | 0 | 0
CC(=O)Nc1nonc1NC(=O)c1ccc(F)cc1 | 0 | - | - | 0 | 0 | -
CCC(=O)NCCc1nc(-c2ccccc2)no1 | 0 | 986.5 | 0 | 0 | 0 | 0
O=C(O)CCn1nnc(-c2cccs2)n1 | 0 | 0 | - | 0 | 0 | -
Cc1cccc(NC(=O)CSc2nc(=O)n(CCCN3CCOCC3)c3c2CCCC3)c1 | 0 | 0 | 0 | 0 | 0 | -
S=C(NCCSCc1ccc(Cl)cc1Cl)Nc1ccccc1 | 0 | 0 | - | 0 | 0 | -
COC(=O)c1cc(Br)ccc1OC(=O)c1cccnc1 | 0 | 16.7 | - | 0 | 0 | 0
Cc1ccc2occ(C(c3nnnn3Cc3ccccc3)N3CCOCC3)c(=O)c2c1 (stereo not given) | 0 | 25.0 | - | 0 | 0 | 0
CC(=O)c1cc2c(cc1NS(=O)(=O)c1ccccc1)OCO2 | 0 | 0 | - | 0 | 0 | 0
SMILES | PrP 5UTR inh | Vc quorum ag-1 | TcdB GH inh | UGM FP inh | Y pestis TopoI | Vc quorum ag-2
CC(=O)c1cc2c(cc1NC(=O)Cc1c(C)noc1C)OCO2 | 0 | 21.7 | 0 | 0 | 0 | 0
CCCCOC(=O)CNc1n[nH]c(=S)[nH]c1=O | 0 | 0 | - | 0 | 0 | -
O=C(Nc1ccc(F)cc1)N1C[C@@H]2[C@H](c3ccccc31)[C@H](CO)N2C(=O)Cc1cccnc1 | - | - | 0 | - | - | -
Cc1ccc(C(=O)COc2cc(C)nc3nncn23)cc1 | 0 | 923.3 | 0 | 0 | 0 | 0
CCOC(=O)c1ccc(N=c2sc(C(=O)OC)cc(=O)n2CCCN2CCOCC2)cc1 | 0 | 0 | 11! | 0 | 0 | -
COc1ccc(CCN(C)C(=O)c2cc(S(=O)(=O)N3CCCCCC3)ccc2OC)cc1OC | 0 | 0 | 0 | 0 | 0 | 0
Cc1cccc(N2CCN(C(=O)C34CC5CC(CC(C5)C3)C4)CC2)c1C | 0 | 22.2 | - | 0 | 0 | 0
Cc1ccccc1OC(C)c1nc(-c2ccccc2)no1 (stereo not given) | 0 | 0 | - | 0 | 0 | 0
COc1ccc(NC(=O)CSc2ccc3c(c2)OCCO3)cc1OC | 0 | 25.0 | - | 0 | 0 | 0
COC(=O)C[C@@H]1CC[C@@H]2[C@@H](COc3ccc(NC(=O)c4cc(C)on4)cc3C(=O)N2C)O1 | - | - | 0 | - | - | -
